The list is not random: actives were taken first. Their share in the collection is about 4.7%.
TRHR enhancer: qHTS for Small Molecule Agonists and Allosteric Enhancers of Human TRH Receptor: Primary Screen for Enhancers; Thyrotropin-releasing hormone receptor (Homo sapiens), P34981; TRHR cells, fluo-8 calcium fluorescence, EC20 TRH enhancement; enhancement, % at 2 µM; hit rate 0.66% among 360,000; in the data active = enhancement above about 30%
Target sequence (P34981 whole entry, looked up): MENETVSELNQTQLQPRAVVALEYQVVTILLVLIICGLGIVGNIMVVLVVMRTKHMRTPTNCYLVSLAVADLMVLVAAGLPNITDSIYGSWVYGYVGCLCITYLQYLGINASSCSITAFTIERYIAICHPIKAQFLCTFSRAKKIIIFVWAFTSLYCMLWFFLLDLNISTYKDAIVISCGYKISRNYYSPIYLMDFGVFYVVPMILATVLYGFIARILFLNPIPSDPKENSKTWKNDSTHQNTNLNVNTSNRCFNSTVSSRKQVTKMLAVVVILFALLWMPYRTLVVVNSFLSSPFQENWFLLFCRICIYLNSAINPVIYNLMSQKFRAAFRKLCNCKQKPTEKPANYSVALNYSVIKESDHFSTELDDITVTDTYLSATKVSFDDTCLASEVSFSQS
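TRHR-expressing cells loaded with fluo-8 calcium dye were read kinetically (ex 480/em 530) during compound addition, then stimulated with an EC20 of TRH (10 nM final). Enhancement of the Gq-mediated intracellular calcium response was scored.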
TRHR agonist: qHTS for Small Molecule Agonists and Allosteric Enhancers of Human TRH Receptor: Primary Screen for Agonists; Thyrotropin-releasing hormone receptor (Homo sapiens), P34981; TRHR cells, calcium flux fluo-8, FDSS agonist mode; activation, % at 2 µM; hit rate 0.18% among 360,000; AID 493084, 2011
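TRHR-expressing cells, plated overnight in medium with 10% serum, were loaded with fluo-8 calcium dye at room temperature. After a 10 s baseline, library compound was pin-added and calcium release was recorded kinetically (ex 480/em 530) as agonist response.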
D1 antagonist: Antagonist of Human D 1 Dopamine Receptor: qHTS; hit rate 3.2% among 360,000; HEK293 TREx D1 cells, calcium flux, dopamine EC80; hits give low values; AID 504652, 2011; D(1A) dopamine receptor (Homo sapiens), P21728; activity change, negative = inhibition, % at 10 µM; in the data active = activity change below about -30%
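Allosteric or orthosteric antagonism assessed as attenuation of the calcium response to EC80 dopamine, added 180 s after compound, in induced HEK293 Trex D1 cells loaded with no-wash calcium dye.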
D1 agonist: Allosteric Agonists of the Human D1 Dopamine Receptor: qHTS; D(1A) dopamine receptor (Homo sapiens), P21728; HEK293 T-REx D1 cells, calcium flux, agonist mode; activation, % at 2 µM; hit rate 1% among 360,000
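Agonism was scored from calcium flux recorded over 180 s (1 read/s) after pintool compound addition, following a 10-cycle baseline. Cells were inducible force-coupled HEK293 TREx D1, plated overnight at 30 C and loaded with no-wash calcium dye.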
D1 potentiator: Potentiators of Human D1 Dopamine Receptor: qHTS. D(1A) dopamine receptor (Homo sapiens), P21728. HEK293 TREx D1 cells, calcium flux, dopamine EC20 potentiation. potentiation, % at 10 µM. AID 504651, 2011. hit rate 0.036% among 360,000; in the data active = potentiation above about 30%
Large screens that a line does not name were inactive. Cut-off read from the data, not from the text of the source, unless noted: active = activation above about 30%; inactive = the rest.

Cc1ccc(NC(=O)CCCn2nc(C)c3sc4ccccc4c3c2=O)c(Cl)c1	D1 antagonist -45
CCOC(=O)N=Nc1c(O)n(C)c2ccccc12	none
CCN(CC)C(=O)COc1ccc(/C(C)=N/NC(=O)c2ccccc2O)cc1	D1 antagonist -51
COC(=O)c1ccc(NC(=O)CSc2nc3ccc(OC)cc3[nH]2)cc1	D1 antagonist -57
CCN(CC(=O)N1CCCC1)S(=O)(=O)c1ccc(OC)cc1	none
CC1=C(C)C(=O)C(CCCCC#CCCCC#CCO)=C(C)C1=O	none
COc1ccccc1NC(=O)NCC(c1ccco1)N1CCCCC1 (stereo not given)	D1 antagonist -41
COc1ccc(N2CCN(C(=O)CC(C)S(=O)(=O)c3ccc4c(c3)NC(=O)CO4)CC2)cc1 (stereo not given)	D1 antagonist -32
COc1ccc(N2CCN(C(=O)NC3CC(=O)N(c4ccc(OC)cc4)C3)CC2)cc1 (stereo not given)	D1 antagonist -45
CN(C(=O)COC(=O)CSc1ccc([N+](=O)[O-])cc1)c1ccccc1	D1 antagonist -47 (no result: D1 potentiator)
Cc1cc(C(=O)OCC(=O)N(C)c2ccccc2)ccc1[N+](=O)[O-]	TRHR enhancer 35
COc1ccc(/C=C(/NC(=O)c2ccccc2)C(=O)N2CCCCC2)cc1OC	D1 agonist 72
COc1ccc(NC(=O)Nc2ccc([N+](=O)[O-])cc2)cn1	D1 antagonist -52, D1 agonist 35
CCN(Cc1ccccc1)C(=O)CCc1c(C)nc2c(c(C)nn2-c2ccc(C)c(C)c2)c1C	none
CCC(=O)N1CCc2cc(Br)cc(S(=O)(=O)CCC(=O)Nc3cccc(CC)c3)c21	none
COc1ccc(-c2nc(CSCC(=O)N3CCN(c4ccc(F)cc4)CC3)c(C)o2)cc1	D1 antagonist -33
c1cncc(-c2nc(NCc3ccc4c(c3)OCO4)c3ccccc3n2)c1	TRHR enhancer 32
CN(CC(=O)Nc1ccc(F)c(Cl)c1)S(=O)(=O)c1cccc2nsnc12	D1 antagonist -34.2
Cc1ccc2[nH]c3c(c2c1)CN(C(=O)CN1CCN(Cc2ccc4c(c2)OCO4)CC1)CC3	D1 antagonist -35, D1 agonist 42
CC(C)(C)OC(=O)N1CCC2(CC1)Oc1ccc(F)cc1C(=O)C21CC(c2cccnc2)=NO1 (stereo not given)	D1 antagonist -90.6
CCc1ccccc1N(C)C(=O)Cn1cnc2sc(C)c(S(=O)(=O)N3CCC(C)CC3)c2c1=O	none
COc1ccc(-c2cn(Cc3ccc4ccccc4c3)nn2)cc1	D1 antagonist -32
O=C(CC1NCCNC1=O)Nc1ccc(Cl)c(Cl)c1 (stereo not given)	none
COc1c(C)cccc1C(=O)Nc1ccc(-c2nc3ccccc3s2)c(Cl)c1	none
Cc1ccc(NC(=O)C2CCN(S(=O)(=O)c3c(C)noc3C)CC2)c(C)c1	none
CC(=O)N1CCC2(CC1)OC(=O)C(C)=C2C(=O)NCc1ccccc1Cl	none
CCCCn1c(NC(=O)c2ccccc2Cl)c(C#N)c2nc3ccccc3nc21	D1 antagonist -39
COc1ccc(NS(=O)(=O)c2ccc3c(c2)NC(=O)CC(=O)N3)cc1OC	none
Cc1ccc(C(C)(C)C)cc1S(=O)(=O)N1CC(=O)Nc2ccccc21	none (no result: D1 potentiator)
O=C(CSc1ccccc1)NCC1(N2CCOCC2)CCCCC1	none
CC1CCN(S(=O)(=O)c2cccc(C(=O)N3CCN(c4ccc(F)cc4)CC3)c2)CC1	D1 antagonist -39.0
CC(=O)c1cccc(NC(=O)CSc2nnc(-c3ccncc3)o2)c1	none
COCCNC(=O)c1ccc2nc(CCc3ccccc3)oc2c1	D1 antagonist -36
Cc1cc2c(=O)n(C)c(SCC(=O)Nc3ccccc3)nc2s1	none
Cc1ccn2c(NC3CCCCC3)c(-c3cccc(-c4cccc(Cl)c4)c3)nc2c1	none
Nc1c(-c2ccc(Cl)cc2)cnn1-c1ccccc1	none
O=C(c1ccc2nccnc2c1)N1CCCC(N2CCN(c3ccc(F)cc3)CC2)C1 (stereo not given)	none
CN1CCN(S(=O)(=O)c2cccc(C(=O)NC3(C)CCS(=O)(=O)C3)c2)CC1 (stereo not given)	none
COc1cccc(C2=CC(=O)C[C@H](c3ccc(Cl)cc3)C2)c1OC	none
CCNC(=O)c1c(NC(=O)c2nc(S(=O)(=O)CC)ncc2Cl)sc2c1CCCC2	D1 antagonist -55
COc1ccc(C2Nc3ccccc3C(=O)N2Cc2ccccc2)cc1COc1ccc(Cl)cc1Cl (stereo not given)	none
Cc1sccc1C1C(C#N)=C(N)SC(N)=C1C#N	none
CCC(=O)Nc1cc(C)c(O)c(-c2nc3ncccc3o2)c1	none
CCOC(=O)c1cccc(NS(=O)(=O)c2cc3c(cc2C)NC(=O)CO3)c1	D1 antagonist -46.4
O=C(N/N=C/c1c(O)ccc2ccccc12)c1cccc(C(F)(F)F)c1	TRHR agonist 98.7, D1 antagonist -31.4, D1 agonist 162.0
CCOC(=O)/C=C/C(=O)Nc1cccc([N+](=O)[O-])c1	none
CN1/C(=C\C=C(/C#N)C(=O)Nc2ccccc2F)C(C)(C)c2ccccc21	TRHR agonist 114, D1 agonist 277
COCCCn1c(=S)[nH]c2c(sc3ccccc32)c1=O	TRHR enhancer 31.7
C=CCNCc1ccccc1[N+](=O)[O-]	none
CSCCC(NC(=O)c1ccccc1Cl)C(=O)N(C)CC(=O)Nc1ccc(N2CCOCC2)cc1 (stereo not given)	none
Cn1ccsc1=NC(=O)c1cccc(OC(F)F)c1	none
COC(=O)c1ccc(Nc2ncnc3c2cnn3-c2cccc(C)c2)cc1	D1 antagonist -38
COc1ccc(N2CCN(C(=O)COC(=O)CCOc3ccc(C(C)(C)C)cc3)CC2)cc1	none
NC(=O)C1CCN(C(=O)c2ccc3ccccc3c2)CC1	none
N#C/C(=C\c1cn(Cc2ccccc2)c2ccccc12)C(=O)NCc1ccco1	none
Cc1ccc(C2=NN(C(=O)CCCC(=O)O)C(c3ccco3)C2)cc1 (stereo not given)	D1 agonist 74
O=[N+]([O-])c1ccccc1/C=C/CN1CCCCC1CO (stereo not given)	D1 antagonist -34
N=C1C(c2ccccc2)=C(O)CN1CCO	D1 antagonist -30
Cc1ccc(N2CCN(C(=O)c3ccccc3)CC2)c(C)c1	none
COc1cc(/C=C(\C#N)c2ccccn2)ccc1OCc1ccccc1Cl	none
Cc1cccc(N2C(=O)CN=C2Nc2nc(C)cc(C)n2)c1	D1 antagonist -32
Cc1ccccc1NC(=O)CSc1nnc(-c2cccc(Cl)c2)o1	none
CCCN(CC(=O)Nc1ccc(F)c(F)c1F)C(=O)Cc1ccc(S(=O)(=O)N2CCOCC2)s1	none
CC(C)C(=O)N1c2nc(C(C)C)nn2C2(CCCCC2)[C@@H]2CCCC[C@@H]21	none
COc1cc(C2c3c(n[nH]c3C)C(=O)N2c2ccc(C)cc2)ccc1O (stereo not given)	none
